Holding throughout (details): concentration: 1 μM, replicates: in singlicate; n = 1
The subject of assay [1] is PRKCQ.
Assay [2] relates to PRKD1.
For assay [3], the system named is PRKD2.
Assay [4] deals with PRKD3.
Assay [5] concerns PRKG1.
Assay [6] concerns PRKG2.
Assay [7] deals with T1, PRKR.
T1 construct: gene EIF2AK2

The subject of assay [8] is PRKX.
Assay [9] deals with PRP4.
Assay [10] has as its system T2, PYK2.
T2 construct: gene PTK2B

The subject of assay [11] is QSK.
For assay [12], the system named is RAF1.
In assay [13] the test system is RET.
The subject of assay [14] is RIOK1.
The subject of assay [15] is RIOK2.
Assay [16] deals with RIOK3.
Assay [17] concerns RIPK1.
Assay [18] relates to RIPK2.
Assay [19] deals with RIPK4.
The test system of assay [20] is RIPK5.

These results are taken from article PMC5540273 (PLoS ONE, 2017).

Molecules are shown by their SMILES.
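Also: KINOMEscan kinase panel screen.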

With `COc1ccc(C2=C(Nc3cccc(C(=O)O)c3)C(=O)NC2=O)cc1` [SB-390765], the “%Inh” value is reported as 12% in assay [1]; 0% in assay [2]; 0% in assay [3]; 0% in assay [4]; 0% in assay [5]; 0% in assay [6]. The “%Inh” value came out at 11% in assay [7]; 0% in assay [8]; 0% in [9]; 17% in assay [10]; 27% in [11]; 11% in assay [12]. Moreover, the “%Inh” value in assay [13] is reported as 3%; in [14], 13%; in assay [15], 18%; in [16], 0%; in assay [17], 0%; in assay [18], 0%. Besides, the “%Inh” value in assay [19] was 18%; in [20] it was 31%.

Take `CC(=O)Nc1nc2cnc(Nc3cc(NC(=O)c4cccc(CCC#N)c4)ccc3C)nc2s1`: the “%Inh” value came to 9% in [1]; 0% in [2]; 2% in [3]; 12% in assay [4]; 15% in [5]; 10% in assay [6]. Besides, the “%Inh” value was 8% in assay [7]; 13% in assay [8]; 1% in [9]; 0% in assay [10]; 0% in [11]; 88% in assay [12]. Moreover, the “%Inh” value in [13] is recorded as 51%; in [14], 0%; in [15], 17%; in [16], 10%; in assay [17], 0%; in [18], 0%. Moreover, the “%Inh” value in assay [19] worked out at 0%; in assay [20] it was 5%.

As to `CC1=C(C(=O)Nc2cc3cn[nH]c3cc2F)C(c2ccc(C(F)(F)F)cc2)CC(=O)N1` (centres unmarked) [GSK429286], the “%Inh” value in assay [1] is 28%; in [2], 22%; in [3] it was 4%; in [4], 0%; in assay [5], 30%; in [6] it was 0%. In addition, the “%Inh” value in [7] is reported as 0%; in assay [8] it was 87%; in assay [9], 7%; in assay [10], 10%; in assay [11], 14%; in [12], 5%. The “%Inh” value in assay [13] came out at 44%; in assay [14], 34%; in assay [15], 23%; in [16], 0%; in [17] it was 0%; in [18] it was 12%. Further, the “%Inh” value in assay [19] was determined as 13%; in assay [20], 1%.

With `COc1cccc(-c2cc(-c3c[nH]nc3-c3ccccn3)ccn2)c1` [GW680338], the “%Inh” value is reported as 2% in assay [1]; 62% in [2]; 47% in assay [3]; 34% in [4]; 6% in assay [5]; 0% in assay [6]. In addition, the “%Inh” value was found to be 0% in [7]; 0% in assay [8]; 26% in assay [9]; 0% in assay [10]; 17% in assay [11]; 25% in assay [12]. The “%Inh” value in assay [13] came out at 21%; in assay [14], 1%; in assay [15] it was 3%; in [16], 91.4%; in assay [17], 19%; in [18], 27%. Further, the “%Inh” value in assay [19] amounted to 0%; in [20], 5%.

Take `Clc1cc(Cl)cc(Nc2ccnc(Nc3cc(Cl)cc(Cl)c3)n2)c1` [GSK175726]: the “%Inh” value in assay [1] was found to be 0%; in assay [2], 0%; in assay [3], 12%; in [4], 0%; in [5], 0%; in assay [6], 12%. Also, the “%Inh” value in assay [7] worked out at 14%; in assay [8] it was 10%; in [9], 6%; in assay [10], 19%; in [11], 0%; in assay [12], 17%. Besides, the “%Inh” value came out at 10% in [13]; 34% in assay [14]; 91.7% in assay [15]; 35% in [16]; 0% in assay [17]; 41% in assay [18]. Moreover, the “%Inh” value was 10% in assay [19] and 6% in assay [20].

For the compound `Cl.O=C(Nc1cccc(-c2nn3ncccc3c2-c2ccnc(Nc3cccnc3)n2)c1)c1c(F)cccc1F` [GSK312879], the “%Inh” value in [1] is 25%; in assay [2] it was 0%; in [3], 0%; in assay [4] it was 25%; in [5], 16%; in assay [6] it was 0%. Besides, the “%Inh” value worked out at 0% in assay [7]; 3% in assay [8]; 11% in assay [9]; 0% in assay [10]; 0% in [11]; 87% in [12]. Moreover, the “%Inh” value is listed as 31% in assay [13]; 31% in assay [14]; 11% in assay [15]; 0% in assay [16]; 0% in [17]; 18% in assay [18]. Further, the “%Inh” value in assay [19] turned out to be 15%; in [20], 0%.

In the case of `Fc1cccc(COc2nnc(-c3ccc4c(c3)CCO4)o2)c1`, the “%Inh” value in assay [1] came to 22%; in assay [2], 0%; in assay [3], 1%; in assay [4], 0%; in assay [5], 0%; in assay [6], 0%. The “%Inh” value in assay [7] stood at 0%; in assay [8], 0%; in assay [9] it was 8%; in [10], 10%; in assay [11] it was 7%; in assay [12], 4%. For the same compound, the “%Inh” value was 5% in [13]; 9% in assay [14]; 0% in assay [15]; 0% in assay [16]; 0% in assay [17]; 0% in [18]. The “%Inh” value is 0% in assay [19] and 15% in assay [20].
